Screening data deposited in PubChem by Broad Institute.
Shown are actives, neighbours in structure and some others; about 6.8% of the full set was active somewhere.
T cruzi growth-1: T. cruzi proliferation inhibition; T. cruzi beta-gal in NIH3T3, GalScreen luminescence, 90 h; inhibition, % at 8.34 µM; hit rate 5.9% among 77,000; AID 624255;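 active = mean inhibition above about 93%, with at least 55% of replicates each passing it, limit read from the data, passing the limit was not always enough; inconclusive = only one of those two conditions holds; inactive = neither condition holds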
C diff HTS: inhibitors of Clostridium difficile growth; Clostridium difficile clinical isolate growth, OD600, 24 h; active compounds read low; growth activity, negative = inhibition, % at 16 µg/mL (by protocol); hit rate 0.25% among 86,000;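 active = mean growth activity at or below -80% and every replicate also at or below -80%; inconclusive = mean at or below -80% but some replicate above -80%; inactive = mean growth activity above -80%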
Pf Dd2 growth: P. falciparum Dd2 growth inhibition; activity change, % at 10 µM; AID 1159554; SYBR Green, 72 h; active compounds read low; hit rate 2.3% among 94,000; in the data active = activity change below about -80%; inconclusive = no clear call, values can overlap the other calls
T cruzi growth-2: blocks T. cruzi growth in NIH3T3 host cells | inhibition, % at 8.35 µM | hit rate 72% among 5,600 | shares compounds with T cruzi growth-1 | T. cruzi beta-gal in NIH3T3, GalScreen luminescence, 90 h;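 active = mean replicate inhibition above about 95% and at least 55% of replicates individually reaching it, limit read from the data; inconclusive = only one of the two criteria is met; inactive = neither criterion is met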
T cruzi growth-3: inhibitors of T. cruzi proliferation | T. cruzi beta-gal in NIH3T3, GalScreen luminescence, 90 h | AID 651740 | shares compounds with T cruzi growth-1 | hit rate 21% among 5,600 | inhibition, % at 2.09 µM;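 active = mean inhibition above about 95%, with at least 55% of replicates also reaching it, limit read from the data; inconclusive = meets just one of the two conditions; inactive = meets neither condition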
NIH3T3 tox: NIH/3T3 (mouse) viability loss; shares compounds with T cruzi growth-1; NIH/3T3 viability, CellTiter-Glo ATP luminescence, 90 h; cytotoxicity (signal decrease), % at 8.35 µM; hit rate 14% among 5,600; AID 651742;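 active = mean signal decrease across replicates above about 35% based on untreated-well scatter, with enough replicates individually passing, limit read from the data; inconclusive = no rule stated though some were filed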
3T3 cytotox 2: kills mouse NIH/3T3 fibroblasts; NIH/3T3 viability, CellTiter-Glo ATP luminescence, 90 h; hit rate 56% among 5,600; AID 651744; inhibition, % at 24.9 µM; shares compounds with T cruzi growth-1;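 active = mean loss of cell viability signal at or above a set limit, and enough replicates individually reaching it; inconclusive = meets only the mean limit or only the replicate share; inactive = meets neither condition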
Numbers stand for hits.

What do the screens show for `C[C@@H]1CCCCO[C@@H](CN(C)Cc2ccc(C(F)(F)F)cc2)[C@H](C)CN([C@@H](C)CO)C(=O)c2cc(N(C)C)ccc2O1`?
T cruzi growth-1: inactive; C diff HTS: inactive; Pf Dd2 growth: inactive

Results for C[C@@H]1CN([C@H](C)CO)C(=O)c2cc(NS(=O)(=O)c3ccc(F)cc3)ccc2O[C@@H](C)CCCCO[C@H]1CN(C)C(=O)C1CCCCC1 ?
T cruzi growth-1: inconclusive; C diff HTS: inactive; Pf Dd2 growth: inactive; T cruzi growth-2: 101; T cruzi growth-3: inactive; NIH3T3 tox: inactive; 3T3 cytotox 2: inactive

How did Cc1noc(C)c1S(=O)(=O)N(C)C[C@@H]1Oc2c(NC(=O)c3nc4ccccc4s3)cccc2C(=O)N([C@H](C)CO)C[C@@H]1C do in these assays?
T cruzi growth-1: inactive; Pf Dd2 growth: inactive

What do the screens show for `COc1ccc(S(=O)(=O)N2CCCCN3[C@H](C2)[C@H](c2ccc(C4=CCCCC4)cc2)[C@@H]3CO)cc1`?
T cruzi growth-1: 117; C diff HTS: inactive; Pf Dd2 growth: inactive; T cruzi growth-2: inconclusive; T cruzi growth-3: inactive; NIH3T3 tox: inactive; 3T3 cytotox 2: 27

How did COc1ccc2c3c(n(C)c2c1)[C@@H](CO)N(C(=O)C1CCC1)CC31CCN(Cc2cccc(F)c2)CC1 do in these assays?
C diff HTS: inactive; Pf Dd2 growth: inactive

Results for CCCNC(=O)N1[C@@H]2c3ccc(-c4ccc(F)cc4)c(=O)n3C[C@@H]2[C@@H](CO)[C@@H]1C(=O)N1CCCCC1 ?
T cruzi growth-1: 102; C diff HTS: inactive; T cruzi growth-2: inactive; T cruzi growth-3: inactive; NIH3T3 tox: inactive; 3T3 cytotox 2: inactive

What do the screens show for `CNC[C@@H]1Oc2ncc(C#Cc3cccc(OC)c3)cc2C(=O)N([C@H](C)CO)C[C@@H]1C`?
T cruzi growth-1: inactive; C diff HTS: inactive; Pf Dd2 growth: inactive

How did O=C(C1CCC1)N1CCCCN2[C@H](CO)[C@@H](c3ccc(C#CC4CCCC4)cc3)[C@H]2C1 do in these assays?
T cruzi growth-1: inconclusive; C diff HTS: inactive; Pf Dd2 growth: inactive; T cruzi growth-2: inactive; T cruzi growth-3: inactive; NIH3T3 tox: inactive; 3T3 cytotox 2: 104

How did C[C@@H]1CN([C@H](C)CO)C(=O)Cc2cc(NC(=O)Nc3ccc(F)cc3)ccc2O[C@H]1CN(C)Cc1ccc(C(F)(F)F)cc1 do in these assays?
T cruzi growth-1: inactive; C diff HTS: inactive; Pf Dd2 growth: inactive

How did CCCC#Cc1ccc([C@@H]2[C@@H](CO)N3CCCCN(Cc4ccncc4)C[C@@H]23)cc1 do in these assays?
T cruzi growth-1: inactive; C diff HTS: inactive; Pf Dd2 growth: inactive

How did COc1ccc(NC(=O)N[C@H]2CC[C@@H](CCNC(=O)c3ccccc3F)O[C@H]2CO)cc1 do in these assays?
T cruzi growth-1: inactive; C diff HTS: inactive; Pf Dd2 growth: inactive

Results for COc1ccc(C#Cc2cnc3c(c2)C(=O)N([C@@H](C)CO)C[C@H](C)[C@@H](CN(C)C)O3)cc1 ?
T cruzi growth-1: inactive; C diff HTS: inactive; Pf Dd2 growth: inactive

What do the screens show for `COc1ccc(C#Cc2ccc([C@@H]3[C@@H](CO)N4CCCCN(C(=O)Nc5ccccc5F)C[C@@H]34)cc2)cc1`?
T cruzi growth-1: 127; C diff HTS: inactive; Pf Dd2 growth: -91; T cruzi growth-2: 99; T cruzi growth-3: 114; NIH3T3 tox: inactive; 3T3 cytotox 2: 51

Results for CC(C)NC(=O)N(C)C[C@@H]1Oc2ccc(NC(=O)Nc3ccc(C(F)(F)F)cc3)cc2CC(=O)N([C@H](C)CO)C[C@H]1C ?
T cruzi growth-1: inactive; C diff HTS: inactive; Pf Dd2 growth: inactive

What do the screens show for `Cc1ccc(S(=O)(=O)N(C)C[C@H]2Oc3ncc(C#CCC(C)C)cc3C(=O)N([C@H](C)CO)C[C@@H]2C)cc1`?
T cruzi growth-1: 110; C diff HTS: inactive; Pf Dd2 growth: inactive; T cruzi growth-2: inconclusive; T cruzi growth-3: inactive; NIH3T3 tox: inactive; 3T3 cytotox 2: 33

How did CNC(=O)C[C@@H]1CC[C@H]2[C@@H](COC[C@H](O)CN2Cc2ccncc2)O1 do in these assays?
T cruzi growth-1: inactive; C diff HTS: inactive; Pf Dd2 growth: inactive

How did COc1cccc(-c2ccc([C@@H]3[C@@H](CO)N4CCCCN(C(=O)c5ccc(F)cc5)C[C@H]34)cc2)c1 do in these assays?
T cruzi growth-1: inactive; C diff HTS: inactive; Pf Dd2 growth: inactive

Results for CCC(=O)N1CC2(CN(S(C)(=O)=O)C2)c2c(n(C)c3cc(OC)ccc23)[C@@H]1CO ?
C diff HTS: inactive; Pf Dd2 growth: inactive

Results for COc1ccccc1C#Cc1ccc([C@@H]2[C@@H](CO)N3CCCCN(C(=O)C4CC4)C[C@H]23)cc1 ?
T cruzi growth-1: inactive; C diff HTS: inactive; Pf Dd2 growth: inactive

Results for C[C@H]1CN([C@@H](C)CO)C(=O)Cc2cc(NC(=O)CCN3CCOCC3)ccc2O[C@H]1CN(C)C(=O)Nc1ccc(F)cc1 ?
T cruzi growth-1: inactive; C diff HTS: inactive; Pf Dd2 growth: inactive

What do the screens show for `C[C@H](O)C#Cc1cnc2c(c1)C(=O)N([C@H](C)CO)C[C@@H](C)[C@H](CN(C)C(=O)c1ccccc1)O2`?
T cruzi growth-1: inactive; C diff HTS: inactive; Pf Dd2 growth: inactive

What do the screens show for `C[C@@H]1CCCCO[C@@H](CN(C)S(=O)(=O)c2ccccc2)[C@H](C)CN([C@@H](C)CO)C(=O)c2cc(NC(=O)Cc3ccccc3)ccc2O1`?
T cruzi growth-1: inactive; Pf Dd2 growth: inactive

What do the screens show for `C[C@H](CO)N1C[C@H](C)[C@@H](CN(C)C)OCc2cn(nn2)CCCC1=O`?
T cruzi growth-1: inactive; C diff HTS: inactive; Pf Dd2 growth: inactive

Results for Cc1ccc(-c2ccc3c(c2)O[C@H](CN(C)Cc2cccnc2)[C@H](C)CN([C@H](C)CO)S3(=O)=O)cc1 ?
T cruzi growth-1: inactive; C diff HTS: inactive; Pf Dd2 growth: inactive

Results for N#C[C@@H]1[C@@H](c2ccc(C3=CCCCC3)cc2)[C@H](CO)N1C(=O)c1cccc(F)c1 ?
T cruzi growth-1: 100; C diff HTS: inactive; Pf Dd2 growth: inactive; T cruzi growth-2: inactive; T cruzi growth-3: inactive; NIH3T3 tox: inactive; 3T3 cytotox 2: 76

Results for O=C(NC1CCCCC1)N[C@@H]1CC[C@H](CC(=O)N2CCOCC2)O[C@@H]1CO ?
C diff HTS: inactive; Pf Dd2 growth: inactive

What do the screens show for `Cc1ccc(S(=O)(=O)N2C[C@H](O)COC[C@@H]3O[C@@H](CC(=O)N[C@@H]4CCN(Cc5ccccc5)C4)CC[C@H]32)cc1`?
T cruzi growth-1: inactive; Pf Dd2 growth: inactive
